# Assay results from PubChem BioAssay (Tox21).
# Records with an inconclusive call do not appear. A number with no mark means an inactive call. Calls of active or inactive are those of the source. Unless noted, the call rests on the fitted dose curve.
# Biological target: Nuclear receptor ROR-gamma (Homo sapiens) (UniProt P51449)
# Assay: qHTS assay to identify small molecule antagonists of the retinoid-related orphan receptor gamma (ROR-gamma) signaling pathway (AID 1159521; active means well fitted inhibition curve with a large enough effect in the repeat runs; further: nearly all actives have a fitted effect of over 50% in size; further: potency means the concentration at half of the fitted maximal effect;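 on activity change, negative = inhibition: CHO cells with doxycycline inducible ROR-gamma driving an RORE luciferase reporter; top concentration of the series differs between compounds; on the % scale 0 is the no-effect control and ±100 the full control effect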)
# Conditions: Tet-on RORgamma CHO cells, RORE-luciferase, 16 h; series mostly up to 92.4 µM; activity change, negative = inhibition: at the top concentration
# How it was run: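 Screening format: cell-based luciferase reporter in CHO cells with doxycycline-inducible RORγ. Compound pre-exposure lasts 2 h, doxycycline is 1 uM final, induction runs 16 h at 37 C, and ONE-Glo luminescence is read.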
SMILES,"activity change, negative = inhibition",Potency
N#Cc1ccc(Cl)cc1,22.6%,–
CO/C=C(/C(=O)OC)c1ccccc1COc1cccc(C(F)(F)F)n1,–,0.769 µM (active)
COC(=O)c1cncn1C(C)c1ccccc1 (centres undefined),-7.23% [at 42.5 µM],–
N#CCC#N,–,27.3 µM (active)
CCCCC(O)(Cn1cncn1)c1ccc(Cl)cc1Cl (centres undefined),–,54.4 µM (active)
c1ccc(C2CC2)c(OCC2=NCCN2)c1,-18.3% [at 42.5 µM],–
C=CCN1CC[C@]23c4c5ccc(O)c4O[C@H]2C(=O)CC[C@@]3(O)[C@H]1C5,33.8% [at 42.5 µM],–
C[N+](C)(C)CCCl,-20.9%,–

# System: not listed separately
# Assay: qHTS assay to identify small molecule agonists of the AP-1 signaling pathway - cell viability counter screen (AID 1159525); further: nearly all actives have a fitted effect of over 55% in size
# Conditions: ME-180 AP-1-bla cells viability, ATP luminescence, 5 h; series mostly up to 76.8 µM; viability change, negative = cytotoxic: at the top concentration
# How it was run: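 Same-well cytotoxicity counter screen of the Tox21 10K library in ME-180 cells. The readout is ATP-dependent luminescence after 5 h compound treatment. Data are normalised to DMSO and tetra n-octyl ammonium bromide controls.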
row,SMILES,"viability change, negative = cytotoxic"
1,CCCCCCCCOC(=O)c1ccc(C(=O)OCCCCCCCC)c(C(=O)OCCCCCCCC)c1,4.98%
2,N#Cc1ccc(Cl)cc1,-3.01%
3,CO/C=C(/C(=O)OC)c1ccccc1COc1cccc(C(F)(F)F)n1,0.215%
4,CCOc1nc(F)cc2nc(S(=O)(=O)Nc3c(Cl)cccc3Cl)nn12,-9.84%
5,C[C@]12CC[C@H]3[C@@H](CCC4=CC(=O)CC[C@@H]43)[C@@H]1CC[C@@H]2OC(=O)CCC1CCCCC1,-0.0162% [at 35.3 µM]
6,CN1[C@@H]2CC[C@H]1CC(OC(=O)c1cc(Cl)cc(Cl)c1)C2 (some centres undefined),-5.91% [at 35.3 µM]
7,COc1cc(Cl)c(OC)cc1Cl,-7.63%
8,CCOP(=S)(OCC)SCSCC,-0.543%
9,Cc1c(F)c(F)c(COC(=O)C2C(/C=C(\Cl)C(F)(F)F)C2(C)C)c(F)c1F (centres undefined),-1.66%
10,CC[C@H]1C[C@H]2[C@@H]3CCC4=CC(=O)CC[C@@H]4[C@H]3CC[C@]2(C)[C@H]1O,5.32% [at 35.3 µM]
11,COC(=O)c1cncn1C(C)c1ccccc1 (centres undefined),5.91% [at 35.3 µM]
12,COc1ccc(-c2ccccc2)cc1NNC(=O)OC(C)C,-15.5%
13,O=[Se]=O,1.66% [at 35.3 µM]
14,CCc1ccc(C(=O)NN(C(=O)c2cc(C)cc(C)c2)C(C)(C)C)cc1,-0.0084%
15,COC(=O)C(C)N(C(=O)Cc1ccccc1)c1c(C)cccc1C (centres undefined),0.55%
16,CC(C)O.CC(C)O.OCCN(CCO)CCO.OCCN(CCO)CCO.[Ti],0.202%

row,SMILES,"viability change, negative = cytotoxic"
1,N#CCC#N,1.22%
2,CCOS(C)(=O)=O,-1.38%
3,CCOP(=S)(Oc1ccc([N+](=O)[O-])cc1)c1ccccc1 (centres undefined),-16.1%
4,c1ccc(C2CC2)c(OCC2=NCCN2)c1,14.2% [at 35.3 µM]
5,ClP(Cl)(Cl)(Cl)Cl,1.71%
6,O=C(CBr)OCc1ccccc1,-16.1%
7,CN1C[C@H](CNC(=O)OCc2ccccc2)C[C@@H]2c3cccc4c3c(cn4C)C[C@H]21,-4.24% [at 35.3 µM]
8,C=CCN1CC[C@]23c4c5ccc(O)c4O[C@H]2C(=O)CC[C@@]3(O)[C@H]1C5,-1.99% [at 35.3 µM]
9,Cn1sc(Cl)cc1=O,-2.59%
10,O=C(NC(=O)c1c(F)cccc1F)Nc1cc(Cl)c(Oc2ncc(C(F)(F)F)cc2Cl)c(Cl)c1,0.113%
11,CCCCc1c(C)nc(NCC)nc1OS(=O)(=O)N(C)C,-0.994%
12,CCO[C@H]1O[C@@H]2OC3(C)CC[C@H]4[C@H](C)CC[C@@H]([C@H]1C)[C@@]24OO3,1.54% [at 35.3 µM]
13,NC(=O)CI,-19.8%
14,C[N+](C)(C)CCCl,-2.55%
15,Nc1ccc([N+](=O)[O-])cc1[N+](=O)[O-],4.69%

# System: not listed separately
# Assay: qHTS assay to identify small molecule agonists of the AP-1 signaling pathway (AID 1159526); further: on the % scale 0 is the no-effect control and ±100 the full control effect
# Conditions: ME-180 (cervical carcinoma) AP-1-bla reporter, beta-lactamase FRET ratio, 5 h; series mostly up to 76.8 µM; activation: at the top concentration
row,SMILES,activation
1,CCCCCCCCOC(=O)c1ccc(C(=O)OCCCCCCCC)c(C(=O)OCCCCCCCC)c1,0.203%
2,N#Cc1ccc(Cl)cc1,-7.5%
3,CO/C=C(/C(=O)OC)c1ccccc1COc1cccc(C(F)(F)F)n1,0.385%
4,CCOc1nc(F)cc2nc(S(=O)(=O)Nc3c(Cl)cccc3Cl)nn12,-10.8%
5,C[C@]12CC[C@H]3[C@@H](CCC4=CC(=O)CC[C@@H]43)[C@@H]1CC[C@@H]2OC(=O)CCC1CCCCC1,22.8% [at 35.3 µM]
6,CN1[C@@H]2CC[C@H]1CC(OC(=O)c1cc(Cl)cc(Cl)c1)C2 (some centres undefined),-3.04% [at 35.3 µM]
7,CCOP(=S)(OCC)SCSCC,3.54%
8,Cc1c(F)c(F)c(COC(=O)C2C(/C=C(\Cl)C(F)(F)F)C2(C)C)c(F)c1F (centres undefined),-1.15%
9,COC(=O)c1cncn1C(C)c1ccccc1 (centres undefined),-8.7% [at 35.3 µM]
10,COc1ccc(-c2ccccc2)cc1NNC(=O)OC(C)C,5.13%
11,O=[Se]=O,2.12% [at 35.3 µM]
12,CCc1ccc(C(=O)NN(C(=O)c2cc(C)cc(C)c2)C(C)(C)C)cc1,-5.42%
13,COC(=O)C(C)N(C(=O)Cc1ccccc1)c1c(C)cccc1C (centres undefined),13.1%
14,Cc1ccccc1C(=O)Nc1cccc(OC(C)C)c1,-1.44%
15,ClCc1cccc(Cl)c1,-3.25% [at 35.3 µM]
16,CCOS(C)(=O)=O,11.6%
17,CCOP(=S)(Oc1ccc([N+](=O)[O-])cc1)c1ccccc1 (centres undefined),7.42%
18,c1ccc(C2CC2)c(OCC2=NCCN2)c1,-0.412% [at 35.3 µM]
19,ClP(Cl)(Cl)(Cl)Cl,-12.1%
20,C=CCN1CC[C@]23c4c5ccc(O)c4O[C@H]2C(=O)CC[C@@]3(O)[C@H]1C5,-0.174% [at 35.3 µM]
21,CCCCc1c(C)nc(NCC)nc1OS(=O)(=O)N(C)C,-0.348%
22,C[N+](C)(C)CCCl,-1.51%
23,Nc1ccc([N+](=O)[O-])cc1[N+](=O)[O-],-10.5%

# Biological target: Retinoic acid receptor RXR-alpha (Homo sapiens) (UniProt P19793)
# Sequence (P19793 whole entry, looked up): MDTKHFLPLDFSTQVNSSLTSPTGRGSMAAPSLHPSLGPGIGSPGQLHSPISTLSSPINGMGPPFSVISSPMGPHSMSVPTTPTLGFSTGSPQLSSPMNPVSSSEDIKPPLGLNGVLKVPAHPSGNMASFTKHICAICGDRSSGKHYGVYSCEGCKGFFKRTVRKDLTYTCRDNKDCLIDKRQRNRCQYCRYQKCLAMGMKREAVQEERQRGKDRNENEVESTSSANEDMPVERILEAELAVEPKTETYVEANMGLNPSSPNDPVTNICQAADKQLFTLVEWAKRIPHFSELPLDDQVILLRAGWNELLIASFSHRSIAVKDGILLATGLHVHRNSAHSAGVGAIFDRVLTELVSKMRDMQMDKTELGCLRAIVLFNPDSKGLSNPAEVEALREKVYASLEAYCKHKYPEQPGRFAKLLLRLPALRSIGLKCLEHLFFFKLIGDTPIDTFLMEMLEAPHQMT
# Assay: qHTS assay to identify small molecule agonists of the RXR signaling pathway (AID 1159527); further: on the % scale 0 is the no-effect control and ±100 the full control effect; nearly all actives have a fitted effect of over 35% in size
# Conditions: HEK293T RXRa-UAS-bla, beta-lactamase ratio, 16 h; series mostly up to 76.8 µM; activation: at the top concentration
# How it was run: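 Fluorescence ratio readout (460 vs 530 nm) from GeneBLAzer RXR-alpha HEK 293T cells after 16 hr compound treatment; cells seeded 5 hr beforehand in low-serum, charcoal-stripped medium.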
row,SMILES,activation
1,N#Cc1ccc(Cl)cc1,5.23%
2,CC(c1ccc(O)cc1)(c1ccc(O)cc1)c1ccc(O)cc1,16.2%
3,COC(=O)c1cncn1C(C)c1ccccc1 (centres undefined),8.41% [at 35.3 µM]
4,O=[Se]=O,-1.22% [at 35.3 µM]
5,ClCc1cccc(Cl)c1,-0.438% [at 35.3 µM]
6,c1ccc(C2CC2)c(OCC2=NCCN2)c1,4.1% [at 35.3 µM]
7,ClP(Cl)(Cl)(Cl)Cl,4.7%
8,O=C(CBr)OCc1ccccc1,-9.45%
9,C=CCN1CC[C@]23c4c5ccc(O)c4O[C@H]2C(=O)CC[C@@]3(O)[C@H]1C5,9.25% [at 35.3 µM]
10,Cn1sc(Cl)cc1=O,-0.0244%
11,C[N+](C)(C)CCCl,4.91%
12,Nc1ccc([N+](=O)[O-])cc1[N+](=O)[O-],-13.1%
